This test has as its target furin, P09958. Nature of the test: furin cleavage Z-score vs untreated control; higher = more cleavage, active = 3.5 or more, inactive = 1 or less, 8 variable residues between constant flanks. In a few lines:
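Reactions of 0.01 ml ran for 7.5, 15 or 30 min in 50 mM HEPES pH 7.5 with CaCl2 and NaCl, at 1:10 enzyme:substrate. In them, purified furin acted on bead-held 8-mer peptides fused to a cDNA oligonucleotide. The cleavage Z-score was obtained by lowess-adjusting log sequencing counts of released DNA against furin-free reactions and scaling by median absolute deviation.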

The list shows a part of the results. The true hit rate is not given.

furin, P09958, sequence (P09958 whole entry, the tested form may be a part): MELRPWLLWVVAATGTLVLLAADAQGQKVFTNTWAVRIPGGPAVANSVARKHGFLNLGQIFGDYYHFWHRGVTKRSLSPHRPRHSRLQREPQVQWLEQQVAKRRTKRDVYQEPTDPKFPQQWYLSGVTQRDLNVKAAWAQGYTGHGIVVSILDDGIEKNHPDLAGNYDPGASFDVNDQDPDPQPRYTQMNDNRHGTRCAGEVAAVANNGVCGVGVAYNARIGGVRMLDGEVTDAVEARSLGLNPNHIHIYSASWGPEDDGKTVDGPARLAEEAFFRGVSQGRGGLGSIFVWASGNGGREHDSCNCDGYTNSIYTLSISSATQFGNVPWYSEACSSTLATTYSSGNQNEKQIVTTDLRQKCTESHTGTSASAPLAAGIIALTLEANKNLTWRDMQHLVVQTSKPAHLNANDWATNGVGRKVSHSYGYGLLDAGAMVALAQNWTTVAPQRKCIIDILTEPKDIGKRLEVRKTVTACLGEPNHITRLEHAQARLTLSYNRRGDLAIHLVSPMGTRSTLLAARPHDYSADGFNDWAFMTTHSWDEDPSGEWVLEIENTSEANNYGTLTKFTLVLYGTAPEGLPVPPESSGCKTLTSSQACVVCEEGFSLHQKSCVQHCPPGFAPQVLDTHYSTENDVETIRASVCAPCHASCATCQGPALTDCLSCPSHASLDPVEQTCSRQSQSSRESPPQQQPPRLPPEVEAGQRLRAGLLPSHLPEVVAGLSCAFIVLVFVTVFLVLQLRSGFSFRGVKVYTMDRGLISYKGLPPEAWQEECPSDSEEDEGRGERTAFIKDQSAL

In the case of CAAWKSKKTPAGNASASA [HC1474], the “furin cleavage Z-score” value (7.5 min) was -0.115 (inactive), the “furin cleavage Z-score” value (15 min) is 0.0818 (inactive) and the “furin cleavage Z-score” value (30 min) was -0.362 (inactive).
Take CAGRDKNQVEAGNASASA [HC685]: the “furin cleavage Z-score” value is, setting by setting: (7.5 min) 0.288 (inactive); (15 min) -0.161 (inactive); (30 min) -1.36 (inactive).
In the same order, the values of CAAQLHVWIPAGNASASA [HC588] are -0.31 (inactive), -0.454 (inactive) and -0.108 (inactive).
In the same order, the values of CAINGLPVSAAGNASASA [HC659] are -0.744 (inactive), -0.464 (inactive) and -0.336 (inactive).
In the same order, the values of CARQKRSVSIAGNASASA [FS-2170] are 3.57 (active), 5.04 (active) and 6.27 (active).
For CAWSTVSSEAAGNASASA [HC1363], the “furin cleavage Z-score” value is 1.2 (7.5 min), -0.449 (inactive) (15 min) and 0.19 (inactive) (30 min).
In the same order, the values of CARQKRIHSAAGNASASA [FS-2361] are -1.05 (inactive), -0.069 (inactive) and -0.712 (inactive).
In the same order, the values of CARQKRSSEAAGNASASA [FS-3037] are 9.89 (active), 9.51 (active) and 6.34 (active).
The corresponding values for CADRLQVLDSAGNASASA [HC1398] are 1.26, 0.665 (inactive) and 0.144 (inactive).
On to CAQFKQKALGAGNASASA [HC1024], for which the “furin cleavage Z-score” value by setting is: (7.5 min) 0.453 (inactive); (15 min) -0.904 (inactive); (30 min) 0.989 (inactive).
In the same order, the values of CAPVSARRGRAGNASASA [HC661] are 3.67 (active), 2.35 and 2.39.
As to CANCGYRRCRAGNASASA [HC1507], the “furin cleavage Z-score” value reads like this: (7.5 min) -0.406 (inactive); (15 min) -0.477 (inactive); (30 min) 0.265 (inactive).
In the same order, the values of CAPLNVRGGRAGNASASA [HC592] are -0.486 (inactive), 0.851 (inactive) and 0.124 (inactive).
The corresponding values for CAECVTSTWVAGNASASA [HC2180] are 0.903 (inactive), 2.44 and 0.32 (inactive).
As for CAGPARPWKSAGNASASA [FS-127], the “furin cleavage Z-score” value by setting is: (7.5 min) 0.451 (inactive); (15 min) -1.62 (inactive); (30 min) -1.1 (inactive).
The corresponding values for CAGRARCYRSAGNASASA [FS-786] are 5.83 (active), 5.27 (active) and 4.62 (active).
Take CAGVARVRKSAGNASASA [FS-169]: the “furin cleavage Z-score” value by setting is: (7.5 min) 7.76 (active); (15 min) 6.48 (active); (30 min) 7.18 (active).
In the case of CAGPADGMVSAGNASASA [HC667], the “furin cleavage Z-score” value is, setting by setting: (7.5 min) 0.24 (inactive); (15 min) 0.132 (inactive); (30 min) -1.59 (inactive).
In the same order, the values of CAGVARFYRSAGNASASA [FS-661] are 6.6 (active), 7.47 (active) and 8.24 (active).
The corresponding values for CASVNRNKKSAGNASASA [FS-875] are -0.482 (inactive), -0.223 (inactive) and 1.34.
The corresponding values for CARPSRLKKFAGNASASA [FS-290] are -0.934 (inactive), -0.739 (inactive) and -0.88 (inactive).
For CAGVPCHRPSAGNASASA [HC2316], the “furin cleavage Z-score” value (7.5 min) is 0.883 (inactive), the “furin cleavage Z-score” value (15 min) is -1.9 (inactive) and the “furin cleavage Z-score” value (30 min) came out at 1.03.
In the same order, the values of CAGKSRLKKSAGNASASA [FS-429] are 3.94 (active), 3.83 (active) and 4.7 (active).
In the same order, the values of CASTQCSAHLAGNASASA [HC2522] are 1.38, 0.361 (inactive) and 0.641 (inactive).
In the same order, the values of CASPDAELIEAGNASASA [HC1271] are -0.191 (inactive), -1.02 (inactive) and -2.02 (inactive).
With CASTPCSAHDAGNASASA [HC2571], the “furin cleavage Z-score” value is -1.23 (inactive) (7.5 min), -0.24 (inactive) (15 min) and -0.964 (inactive) (30 min).
The corresponding values for CAFNILGGWVAGNASASA [HC1065] are -0.849 (inactive), -1.69 (inactive) and 0.522 (inactive).
In the same order, the values of CATQTVDFSLAGNASASA [HC890] are 0.518 (inactive), 0.088 (inactive) and -1.06 (inactive).
CAIVCCSMSYAGNASASA [HC1984]: the “furin cleavage Z-score” value by setting is: (7.5 min) 0.599 (inactive); (15 min) 0.44 (inactive); (30 min) 1.09.
The corresponding values for CAVVCCSMVYAGNASASA [HC2070] are 1.39, -0.784 (inactive) and -0.578 (inactive).
Turning to CAVEAQLHVWAGNASASA [HC587], the “furin cleavage Z-score” value (7.5 min) was 0.261 (inactive), the “furin cleavage Z-score” value (15 min) is 1.76 and the “furin cleavage Z-score” value (30 min) is 0.118 (inactive).
For CAGKPRVRKSAGNASASA [FS-160], the “furin cleavage Z-score” value is 11.6 (active) (7.5 min), 11.6 (active) (15 min) and 7.27 (active) (30 min).
Turning to CAGPARSHRSAGNASASA [FS-1525], the “furin cleavage Z-score” value was 2.6 (7.5 min), 5.21 (active) (15 min) and 5.09 (active) (30 min).
The corresponding values for CAGMIRVRKSAGNASASA [FS-244] are 9.53 (active), 9.46 (active) and 8.14 (active).
In the same order, the values of CACPGRPWKSAGNASASA [FS-645] are 0.174 (inactive), 0.632 (inactive) and -1.05 (inactive).
The corresponding values for CAPAEILRKSAGNASASA [HC1296] are -1.4 (inactive), -0.0107 (inactive) and -2.04 (inactive).
For the sequence CAEVPCHRKSAGNASASA [HC2394], the “furin cleavage Z-score” value is, setting by setting: (7.5 min) 0.666 (inactive); (15 min) 1.67; (30 min) 0.974 (inactive).
Regarding CAQSLRQRKSAGNASASA [FS-915], the “furin cleavage Z-score” value (7.5 min) is 0.195 (inactive), the “furin cleavage Z-score” value (15 min) is 0.0646 (inactive) and the “furin cleavage Z-score” value (30 min) is 0.773 (inactive).
As for CAMYECSQHLAGNASASA [HC1689], the “furin cleavage Z-score” value (7.5 min) was 1.1, the “furin cleavage Z-score” value (15 min) was 2.02 and the “furin cleavage Z-score” value (30 min) was 0.756 (inactive).
Take CAEVVYSTWVAGNASASA [HC137]: the “furin cleavage Z-score” value is, setting by setting: (7.5 min) -0.752 (inactive); (15 min) 0.088 (inactive); (30 min) 1.03.
The corresponding values for CASTPCSRHLAGNASASA [HC2533] are 1.13, 0.843 (inactive) and -0.486 (inactive).
The corresponding values for CATTPMSGSWAGNASASA [HC48] are -1.24 (inactive), -0.966 (inactive) and -0.511 (inactive).
In the case of CAPTLWARMIAGNASASA [HC1579], the “furin cleavage Z-score” value was 0.463 (inactive) (7.5 min), 2.4 (15 min) and 0.0409 (inactive) (30 min).
In the same order, the values of CAPEIRQARAAGNASASA [FS-1043] are 3.65 (active), 4.35 (active) and 4.12 (active).
In the same order, the values of CAPSNRSARAAGNASASA [FS-1245] are 8.79 (active), 11.3 (active) and 9 (active).
In the same order, the values of CAAMFRVRRNAGNASASA [FS-5] are 13 (active), 11.7 (active) and 9.8 (active).
As to CAREIRQAFKAGNASASA [FS-2912], the “furin cleavage Z-score” value (7.5 min) was 0.791 (inactive), the “furin cleavage Z-score” value (15 min) is 0.404 (inactive) and the “furin cleavage Z-score” value (30 min) is 0.281 (inactive).
Turning to CAYGAGVAGAAGNASASA [HC1088], the “furin cleavage Z-score” value by setting is: (7.5 min) -0.899 (inactive); (15 min) -0.739 (inactive); (30 min) -0.913 (inactive).
In the same order, the values of CAAACGDIINAGNASASA [HC656] are -0.691 (inactive), -0.739 (inactive) and -0.629 (inactive).
In the same order, the values of CAIRARVARAAGNASASA [FS-1348] are 9.33 (active), 9.7 (active) and 7.2 (active).

The record behind these values is the supplement of paper PMC3545927.
